# Shiga inhibitor: inhibitors of Shiga toxin in Vero cells; Vero cells, Shiga toxin protein synthesis inhibition reporter; inhibition, % at 38.7 µM; hit rate 9.2% among 290,000; in the data active means inhibition mostly above about 28%, no sharp cut-off; inactive means mostly below about 43%; further: 0% is about no effect
# LmPK inh: LmPK (Leishmania mexicana) enzyme inhibition; Q27686; purified LmPK, Kinase-Glo ATP luminescence, 1 h; Potency, µM (titrated, usually from 57.5 µM), without a hit: at the highest dose activity change, negative = inhibition, actives largely listed as inhibitors; hit rate 0.37% among 290,000; AID 1721; further: potency means the concentration at half of the fitted maximal effect; on the % scale 0 is the no-effect control and ±100 the full control effect
# Target sequence (Q27686 whole entry, looked up): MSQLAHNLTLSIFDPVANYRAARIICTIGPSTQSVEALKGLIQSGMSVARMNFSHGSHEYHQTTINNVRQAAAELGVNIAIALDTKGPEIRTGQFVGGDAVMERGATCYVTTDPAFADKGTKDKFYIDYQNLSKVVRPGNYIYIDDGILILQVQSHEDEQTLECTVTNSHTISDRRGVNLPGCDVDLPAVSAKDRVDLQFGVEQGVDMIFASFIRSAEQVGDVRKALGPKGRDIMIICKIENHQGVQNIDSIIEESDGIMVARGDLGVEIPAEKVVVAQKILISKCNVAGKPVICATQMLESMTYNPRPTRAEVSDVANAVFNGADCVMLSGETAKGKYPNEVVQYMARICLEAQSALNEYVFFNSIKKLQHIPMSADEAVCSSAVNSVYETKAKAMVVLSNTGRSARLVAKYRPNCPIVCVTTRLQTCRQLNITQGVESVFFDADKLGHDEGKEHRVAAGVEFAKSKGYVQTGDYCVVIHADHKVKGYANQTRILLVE
#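 Purified LmPK (0.1 nM) with 0.5 mM PEP and 0.1 mM ADP in imidazole buffer pH 7.2 with MgCl2/KCl, 1 h at room temperature. ATP formed was read by luciferase luminescence and normalized to no-enzyme and uninhibited controls.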
# CHX counter: counter-screen for Shiga toxin inhibitors: cycloheximide protein synthesis inhibition; cell reporter, cycloheximide protein synthesis inhibition counterscreen; max response, %; hit rate 12% among 300,000; in the data active means max response mostly above about 13%, no sharp cut-off; inactive means mostly below about 14%; further: read at 38.3 µM for the half of the compounds with a filed dose; 0% is about no effect
# FBPA Giardia inh: blocks Giardia fructose-bisphosphate aldolase activity. A8B2U2. purified Giardia FBPA. Potency, µM (doses to about 59.6 µM), without a hit: top-dose activity, negative = inhibition, most hits filed as inhibitors. hit rate 0.71% among 290,000; further: potency means the concentration at half of the fitted maximal effect; on the % scale 0 is the no-effect control and ±100 the full control effect; nearly all actives have a fitted effect of over 55% in size
#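 Giardia FBPA (40 nM reagent) was preincubated 10 min at RT with compound (up to 57.5 uM final), then substrate plus GAPDH/TPI/NAD/arsenate coupling system with diaphorase/resazurin was added; resorufin fluorescence (525/598 nm) was read after 20 min.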
# NS1 function inh: inhibitors of influenza NS1 protein function; Potency, µM (series often up to 46.1 µM), for the others: at the top dose activity, positive = more growth; hit rate 0.4% among 270,000; AID 2326; calls by dose curve; further: potency means the concentration at half of the fitted maximal effect; actives are rising curves; nearly all actives have a fitted effect of over 50% in size
#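 Growth recovery, yeast-based: influenza A NS1 expressed in S. cerevisiae causes slow growth, and suppressors are detected by OD600. The parent strain without NS1 is used as positive control.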
# * marks the source's active call; other numbers are inactive results; i = inactive; ? = inconclusive; nt = no result shown; [ ] = dose if it differs, or a comment. Compounds with a hit are over-represented: about 14% of the library has one in this group of screens. Unless noted, the call rests on the fitted dose curve; in most records, active means well fitted curve in the direction sought with a large enough effect; inconclusive means small, poorly fitted or top-dose-only effect, or another doubt; inactive means no such curve, though single readings can be large; an effect the other way counts as inactive or inconclusive.
SMILES,Shiga inhibitor,LmPK inh,CHX counter,FBPA Giardia inh,NS1 function inh
Cc1ccnc(NCc2ccc(Cl)cc2)c1,48.7*,-7.0%,24.8*,3.8%,1.6%
CC(C)(C)/C(O)=C/c1nc2ccccc2[nH]c1=O,10.9,3.6%,5.9,6.2%,6.3%
C/C(=N\Nc1nc2ccccc2c(=O)n1O)c1ccco1,62.0*,1.3%,46.7*,-11.3%,4.7%
CC1CCC(NC(=O)CCS(=O)(=O)c2ccc3c(c2)oc(=O)n3C)CC1 (configuration not stated),-3.1,0.0%,-2.6,nt,-3.4%
CC1(C)[C@@H]2CC[C@]1(CC(=O)O)[C@H](Cl)C2,nt,nt,nt,nt,-3.5%
O=C(Nc1ccccc1)Nc1ccc2nnsc2c1,61.4*,-5.6%,35.9*,-6.3%,-52.6%
COc1cccc(/C=C/C(=O)c2ccc3c(c2)OCCO3)c1OC,nt,-2.0%,47.2*,16.3%,-7.8%
N/C(=N/OCc1cccc([N+](=O)[O-])c1)c1nonc1N,16.7,0.0%,7.5,-2.9%,-12.8%
Cc1cc(C)c(OCC(=O)Nc2ccc(N3CCOCC3)cc2)c(Br)c1,-37.8,-11.5%,-3.1,nt,9.0%
Fc1ccc(Nc2nc(-c3cccnc3)cs2)cc1,145.6*,-3.8%,48.4*,3.5%,-10.0%
COc1ccc(CN(CCC#N)C(=S)NC(=O)c2ccccc2)cc1,74.6,20µM*,14.0,nt,-3.2%
Cc1nc2nc(C)c(NS(=O)(=O)c3ccc(CC(C)C)cc3)c(=O)n2[nH]1,-16.0,-1.8%,9.4,-7.0%,13.8%
COc1ccc(-c2cc(-c3ccc(OC)c(OC)c3)n[nH]2)c(O)c1,96.8*,3.4%,70.5*,5.0%,-58.2%
C/C(=N\NC(=O)c1cc(C)nc2ccccc12)c1ccco1,1.3,0.4%,-1.5,-2.6%,0.9%
O=S(=O)(Nc1ccc2nc(-c3ccc(Br)o3)[nH]c2c1)c1ccccc1,64.0,2.4%,39.9*,-20.7%,-0.9%
Cc1ccc(/C(O)=C2\C(=O)C(=O)N(Cc3cccnc3)C2c2ccccc2[N+](=O)[O-])cc1 (configuration not stated),83.3*,-2.3%,37.3*,-15.5%,13.6%
Cc1ccc(N2CC(C(=O)Nc3nnc(SCC(N)=O)s3)CC2=O)cc1 (configuration not stated),-10.3,-5.2%,0.8,-5.6%,2.7%
O=C(Nc1ccc(Cl)cc1)c1ccc2c(=O)n3c(nc2c1)CCCCC3,40.7*,-0.2%,54.0*,4.5%,9.5%
COC(=O)C1=C(C(=O)OC)[C@@H]2N(C)c3ccccc3[C@@]23C[C@@H](C(=O)OC)N(S(=O)(=O)c2ccc(OC)cc2)C3=N1,nt,4.6%[11.5 µM],nt,0.2%[12.9 µM],nt
CC(=O)Nc1sc2c(c1C#N)CCN(Cc1ccccc1)C2,2.8,-5.2%,6.8,?,1.9%
O=c1c(-c2ccc(O)cc2)coc2c(C3OC(CO)C(O)C(O)C3O)c(O)ccc12 (configuration not stated),nt,nt,nt,1.1%,nt
COCCN1CCN(C(=O)c2ccc3oc(CCCc4ccccc4)nc3c2)CC1,111.8*,-1.4%,22.9*,nt,-11.4%
Cc1cccc(C)c1OCC(=O)Nc1ccc2c(c1)C(=O)NC2=O,-7.9,1.0%,-3.2,nt,6.8%
Nc1ccccc1C#CC(=O)c1ccccc1,-1.7,-7.0%,-1.4,3.7%,-68.2%
CN(C)CCN(C(=O)COc1ccc(Cl)cc1)c1nc2cc3c(cc2s1)OCO3,-1.7,7.7%,21.9*,-20.7%,-10.6%
COc1cc2c(cc1OC)C1C(=O)c3ccc4c(c3OC1CO2)C=CC(C)(C)O4 (configuration not stated),nt,nt,nt,-11.7%,nt
Cc1ccccc1N1CCN(C(=O)NCc2cccc(Cl)c2)CC1,14.6,3.9%,0.8,-10.2%,-23.8%
CCN(CC(=O)Nc1ccc2c(c1)CCC2)Cc1nc2ccccc2c(=O)[nH]1,54.6*,1.7%,8.5,-21.0%,-26.1%
COc1ccc(/C=C(/CC(=O)Nc2ccccc2)c2nc3ccccc3s2)cc1,9.0,-2.5%,13.1,-0.1%,6.9%
Cc1cccc(NC(=O)C(=O)NCCCc2ccccc2)c1,50.6*,-4.5%,49.6*,2.0%,3.2%

# Compound activity as filed in PubChem.
